# Assay results published in PubChem BioAssay (EPA / NIEHS).
# Values joined by “and” are separate entries in the source; they are usually repeats but may differ in a detail not shown here. Equal values may be shown once. Records with an inconclusive call do not appear. Where a structure was tested more than once in an assay, its records may differ in their call. Active and inactive are the calls of the source. How the source made its calls: active means hit-call score of the fitted dose curve at least 0.9, where 1 is the maximum; inconclusive means response in the unintended direction; inactive means score below 0.9.
# Experiment: CCTE_Shafer_MEA_dev_LDH: CCTE's Lactate Dehydrogenase Assay for Cytotoxicity in the Neural Network Formation Assay, Shafer Lab (AID 2284068);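 further: exposure for twelve days from plating with re-dosing on DIV 5 and 9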
# Method: CCTE_Shafer_MEA_dev assay is conducted using Axion Biosystems 48 well microelectrode array (MEA) plates and Maestro recording system. Each well of the MEA plate contains a grid of 16 microelectrodes embedded in the culture surface. Electrically active cells, such as neurons, can be cultured over the electrodes, and electrical activity in these cells can be recorded extracellularly. The spontaneous firing of neurons is captured from each electrode on a microsecond timescale providing both temporally and spatially precise data. […] The CCTE_Shafer_MEA_dev assay uses primary cultures of rat cortical neurons. Recordings are made on days post-plating 5, 7, 9 and 12. As these cultures mature over time, neural networks develop functional activity and form cohesive networks in which electrical activity can be highly coordinated. CCTE_Shafer_MEA_dev_LDH is 1 of 19 assay components of the CCTE_Shafer_MEA_dev assay. It measures the lactate dehydrogenase enzyme activity using spectrophotometry.Data from the assay component CCTE_Shafer_MEA_dev_LDH was analyzed into 1 assay endpoint. This assay endpoint, CCTE_Shafer_MEA_dev_LDH, was analyzed in the positive analysis fitting direction relative to DMSO as the negative control and baseline of activity. Using a type of viability reporter, loss-of-signal activity can be used to understand cell viability.
# On the day prior to culture, each well was coated thoroughly with 150 uL of 0.05% polyethyleneimine (PEI, Sigma Cat P3143) in 50 mM HEPES (Sigma Cat H7523) at a pH of 8. The plate was incubated at 37C for one hour. PEI was rinsed out with 500 uL of sterile water three times. Plates were stored at 4C until the day of culture. This culture was plated at a seeding density of 1.5 x 10^5 cells/well on a 48-well MEA plate, prepared as described above. Cells were administered via a 25 uL media/laminin ([…]; Sigma Cat L2020-1MG) drop directly onto the microelectrode array, as adding the cells with the laminin results in better attachment than pre-coating with laminin. After 2 hours, an additional 475 uL of cortical media was added and the cells returned to the incubator. Exposure starts at day 0 of plating and is continued over twelve days of network development until the experiment is terminated. Cells are fed with fresh medium on DIV 5 and 9, following the recordings on those days. The entire volume of media in the well is exchanged and any vehicle or compound treatment is renewed. Complete details are found in OP-NHEERL/ISTD/SBB/TJS/2015-03-r0 (available on request, email shafer.tim@epa.gov). Measurement of the electrical activity is non-invasive, and recordings can be made from the same plate over multiple different days of the culture. In cortical neurons, this allows for the measurement of extracellular action potentials over the period during which networks form in the MEA plate.
Compound,AC50,outcome
CCOP(=S)(Oc1cnc(C(C)(C)C)nc1)OC(C)C (stereo unspecified),77.4 µM (active) and 20.6 µM (active),–
COP(=O)(OC)C(O)C(Cl)(Cl)Cl (stereo unspecified),3.52 µM (active) and 1.47 µM (active),–
CCCCSP(=O)(SCCCC)SCCCC,27.3 µM (active) and 49.9 µM (active),–
CC(C)N(C(=O)SCC(Cl)=C(Cl)Cl)C(C)C,10.7 µM (active),–
CCOP(=O)(OCC)Oc1cc(C)nc(C(C)C)n1,–,inactive
CC(C)[C@H](C(=O)O[C@H](C#N)c1cccc(Oc2ccccc2)c1)c1ccc(Cl)cc1,–,inactive
C[Si](Cn1cncn1)(c1ccc(F)cc1)c1ccc(F)cc1,22.5 µM (active),–
CCOP(=S)(OCC)Oc1cc(C)nc(C(C)C)n1,50 µM (active),–
CN(C)[C@@H]1C(=O)C(C(N)=O)=C(O)[C@@]2(O)C(=O)C3=C(O)c4c(O)cccc4[C@@](C)(O)[C@H]3[C@H](O)[C@@H]12,77.7 µM (active),–
CCOP(=O)(NC(C)C)Oc1ccc(SC)c(C)c1 (stereo unspecified),51 µM (active),inactive
CCOP(=S)(OCC)SCCSCC,–,inactive
O=[N+]([O-])c1cc(C(F)(F)F)c(Cl)c([N+](=O)[O-])c1Nc1ncc(C(F)(F)F)cc1Cl,0.871 µM (active),–
CCOC(=O)CC(SP(=O)(OC)OC)C(=O)OCC (stereo unspecified),–,inactive
CCCSP(=O)(OCC)SCCC,15.7 µM (active) and 15.4 µM (active),–
CCOP(=S)(OCC)Oc1ccc([N+](=O)[O-])cc1,–,inactive
CCOP(=S)(OCC)OC(Cl)C(Cl)(Cl)Cl (stereo unspecified),31 µM (active) and 21.4 µM (active),–
CCOP(=S)(OCC)Oc1ccc2c(C)c(Cl)c(=O)oc2c1,76.4 µM (active),–
COP(=O)(OC)OC(Br)C(Cl)(Cl)Br (stereo unspecified),6.64 µM (active) and 17.1 µM (active),–
COP(=O)(NC(C)=O)SC (stereo unspecified),–,inactive
CC[C@H](C)[C@H]1O[C@]2(C=C[C@@H]1C)C[C@@H]1C[C@@H](C/C=C(\C)[C@@H](O[C@H]3C[C@H](OC)[C@@H](O[C@H]4C[C@H](OC)[C@@H](NC)[C@H](C)O4)[C@H](C)O3)[C@@H](C)/C=C/C=C3\CO[C@@H]4[C@H](O)C(C)=C[C@@H](C(=O)O1)[C@]34O)O2,145 nM (active) and 0.883 nM (active),–
CCCSP(=O)(OCC)Oc1ccc(Br)cc1Cl (stereo unspecified),1.79 µM (active),–
CC(C)=CC1C(C(=O)OCN2C(=O)C3=C(CCCC3)C2=O)C1(C)C (stereo unspecified),10 µM (active),–
CCOP(=O)(SC(C)CC)N1CCSC1=O (stereo unspecified),50 µM (active),–
CON=C(C(=O)OC)c1ccccc1CON=C(C)c1cccc(C(F)(F)F)c1,326 nM (active) and 299 nM (active),–
CSC1=N[C@@](C)(c2ccccc2)C(=O)N1Nc1ccccc1,15 µM (active),–
CC1=NNC(=O)N(/N=C/c2cccnc2)C1,–,inactive
S=C1NCCN1,–,inactive
CN1COCN(Cc2cnc(Cl)s2)C1=N[N+](=O)[O-],–,inactive
C=C(C)[C@H]1Cc2c(ccc3c2O[C@@H]2COc4cc(OC)c(OC)cc4[C@@H]2C3=O)O1,16.4 nM (active) and 15.4 nM (active),–
CC(Oc1cccc(Cl)c1)C(=O)O (stereo unspecified),–,inactive
